# Only some compounds are listed: those with a hit (about 21% of all), similar ones and a draw of the others.
# Pf growth 96h = P. falciparum growth inhibition at 96 hour, primary screen for plastid delayed-death inhibitors | P. falciparum luciferase reporter growth, 96 h | Potency, µM (top dose mostly 28.7 µM), for inactives: at the highest dose activity change, negative = inhibition, hits mostly inhibitors | hit rate 6.9% among 320,000 | AID 504834; further: potency means the concentration at half of the fitted maximal effect; on the % scale 0 is the no-effect control and ±100 the full control effect
#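 Compounds incubated with erythrocytes infected by luciferase-expressing P. falciparum (2% hematocrit, 0.05% parasitemia final) for 96 hours, 37 C in 5% CO2. Growth inhibition scored as decreased luciferase luminescence.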
# Pf growth 48h = inhibits P. falciparum growth in the first generation, 48 h; P. falciparum luciferase growth in erythrocytes, 48 h; AID 504832; hit rate 5.9% among 310,000; Potency, µM (doses to about 28.7 µM), for the others: at the top dose activity change, negative = inhibition, most hits filed as inhibitors; further: potency means the concentration at half of the fitted maximal effect; on the % scale 0 is the no-effect control and ±100 the full control effect
#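 Compounds are pin-transferred into medium, infected erythrocytes (2% hematocrit, 0.1% parasitemia final) are added, and plates sit one parasite generation at 37 C in 5% CO2. Detection reagent is then added and luminescence measured.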
# CHX counter = affects cycloheximide protein synthesis inhibition readout, counter-screen. AID 2314. cell reporter, cycloheximide protein synthesis inhibition counterscreen. hit rate 12% among 300,000. max response, %; in the data active means max response mostly above about 13%, no sharp cut-off; inactive means mostly below about 14%; further: read at 38.3 µM for the half of the compounds with a filed dose; 0% is about no effect
# AMA1 RON2 block = inhibitors of Plasmodium falciparum AMA1-RON2 interaction; AlphaScreen AMA1-biotinylated RON2 peptide binding; Potency, µM (doses to about 58.2 µM), for inactives: at the highest dose activity change, negative = inhibition, usual class: inhibitors; hit rate 0.2% among 360,000;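 further: potency means the concentration at half of the fitted maximal effect; 0% = vehicle wells and -100% = peptide control; nearly all actives have a fitted effect of over 45% in size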
#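 AMA1 (3D7) with his tag at 25 nM final met compounds first, then biotinylated RON2 peptide at 25 nM; detection used donor plus acceptor beads, 10 µg/mL apiece, read by AlphaScreen after 30 min at room temperature.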
# HCV inhibitor = blocks hepatitis C virus; Huh7.5.1 HCVcc-Cre infection, luciferase reporter, 44 h; Potency, µM (series often up to 41.8 µM), without a hit: at the highest dose activity change, negative = inhibition, actives largely listed as inhibitors; hit rate 3.4% among 340,000; AID 651820; further: potency means the concentration at half of the fitted maximal effect; on the % scale 0 is the no-effect control and ±100 the full control effect
#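 Whole-lifecycle infectious HCVcc-Cre system; cells 1,000/well, compound then virus (~0.5 moi) added 4 h after plating, 44 h culture. Luciferase read 15 sec following 15 min substrate incubation, room temp.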
# Shiga inhibitor = Shiga toxin inhibition. Vero cells, Shiga toxin protein synthesis inhibition reporter. inhibition, % at 38.7 µM. hit rate 9.2% among 290,000. AID 2315; in the data active means inhibition mostly above about 28%, no sharp cut-off; inactive means mostly below about 43%; further: 0% is about no effect
# * = called active by the depositor; u = inconclusive; x = not tested or not shown; + = active, no number; [ ] = dose if it differs, or a comment. Unless noted, the call rests on the fitted dose curve; in most records, active means well fitted curve in the direction sought with a large enough effect; inconclusive means small, poorly fitted or top-dose-only effect, or another doubt; inactive means no such curve, though single readings can be large; an effect the other way counts as inactive or inconclusive.
SMILES,Pf growth 96h,Pf growth 48h,CHX counter,AMA1 RON2 block,HCV inhibitor,Shiga inhibitor
O=C1COc2ccc(C(=O)COC(=O)c3ccco3)cc2N1,56%,u,27*,1%,9%,42*
O=C1NC(=O)C(c2ccccc2)(c2ccc(Cl)cc2Cl)N1 (stereo unspecified),x,x,x,-4%,14%,x
CC1Cc2ccccc2N1S(=O)(=O)c1ccc2c(c1)n(C)c(=O)c(=O)n2C (stereo unspecified),u,9.3µM*,-3,19%,13%,-9
COc1cc(OC)c(NS(=O)(=O)c2cc(C(=O)OC(C)C(=O)NC3CC3)c(Cl)cc2Cl)cc1Cl (stereo unspecified),0%,u,-3,-14%,11µM*,6
CC(C)(C)c1ccc(OCCC(=O)OCC(=O)Nc2ccc(N3CCOCC3)cc2)cc1,56%,-4%,x,0%,u,x
O=C(NCc1ccc2c(c1)OCO2)C1CCN(c2nccc(C(F)(F)F)n2)CC1,34%,30%,-2,2%,2%,-4
O=C(Cc1c[nH]c2ccccc12)Nc1nccs1,-1%,4%,13,-2%,4%,21
COC(=O)Cc1c(C)c2ccc(OC(C)C)cc2oc1=O,24%,30%,48*,-6%,-23%,96*
CN(C)c1nc(=NCc2ccco2)ss1,2.6µM*,u,17,39%,-12%,38
Cc1ccc(OCC(O)CNC2CCCC2)cc1C (stereo unspecified),0%,u,1,1%,-11%,x
O=C(Nc1ccc(Br)cc1)c1ccco1,x,113%,30*,37%,4%,16
O=C(COc1ccc(Br)cc1Cl)Nn1cnnc1,15%,-4%,-6,8%,3%,-4
COCc1cn(CC[C@@H]2CC[C@@H](NC(=O)Nc3ccc4c(c3)OCO4)[C@@H](CO)O2)nn1,x,x,x,2%,x,x
Cc1cc(C(=O)Nc2ccc(Br)cc2)c2ccccc2n1,20%,45%,-2,9%,-26%,x
CCOc1ccc(-c2nnc(N(CC)C(=O)C3CCC3)s2)cc1,6.6µM*,u,28*,-6%,u,53*
CN(C)S(=O)(=O)c1ccc(Cl)c(NC(=O)COC(=O)c2ccc(O)cc2)c1,-18%,-15%,-3,6%,4%,2
CCCNC(=O)OC[C@H]1O[C@H](CCO/N=C(\C)CCN2CCc3nc(-c4ccccc4)c(-c4ccccc4)cc3C2)C=C[C@@H]1Oc1ccc(OC)cc1,4.7µM*,5.9µM*,1,x,0%[8.37 µM],34
CC(C)(O)C#Cc1ccc(C(=O)NCCC(=O)O)s1,24%,22%[5.75 µM],-4,-2%,2%,13
c1ccc(NCc2nc3ccccc3n2CCOc2ccccc2)cc1,u,-18%,16*,3%,u,+
O=C(Nc1c(F)cccc1F)C1CCN(C(=O)c2cccs2)CC1,23%,6%,-1,12%,24%,-9
Cc1ccc(CNC(=O)Cc2noc3ccccc23)cc1,349%,348%,33*,-2%,28%,51*
COc1cccc(C(=O)OCC(=O)NC(C)CCc2ccccc2)c1O (stereo unspecified),4%,8%,8,15%,6%,-6
O=C1NC[C@H](CCCCN2C[C@H](Cc3ccc(O)cc3)N(CCc3ccc(O)cc3)C(=O)C2=O)N(CCc2ccccc2)C1=O,x,x,x,-2%,x,x
C(=N\N1CCOCC1)/c1cn(-c2ccccc2)nc1-c1ccccc1,32%,9%,22*,-21%,-19%,35
CCCCCc1ccc(OCCCC[n+]2ccccc2)c(CCCCC)c1,-2%,0.93µM*,-5,-14%,-27%,31
C/C(=N\NC(=O)c1ccc2ccccc2c1)c1cccs1,-14%,153%,45*,75%,-17%,94*
CC1(C)CC(NCc2cccc([N+](=O)[O-])c2)CC(C)(C)N1,29%,0%,17*,2%,-25%,36
